Structures are written as SMILES. Inconclusive results are not listed. Activity calls are given as the source filed them. The calls were made as follows: active = hit-call score of the fitted dose curve at least 0.9, where 1 is the maximum; inconclusive = response in the unintended direction; inactive = score below 0.9.

What is called AC50 is the concentration at which the activity in the assay is half-maximal.

Cytochrome P450 3A4 (Homo sapiens), sequence (P08684 whole entry, looked up): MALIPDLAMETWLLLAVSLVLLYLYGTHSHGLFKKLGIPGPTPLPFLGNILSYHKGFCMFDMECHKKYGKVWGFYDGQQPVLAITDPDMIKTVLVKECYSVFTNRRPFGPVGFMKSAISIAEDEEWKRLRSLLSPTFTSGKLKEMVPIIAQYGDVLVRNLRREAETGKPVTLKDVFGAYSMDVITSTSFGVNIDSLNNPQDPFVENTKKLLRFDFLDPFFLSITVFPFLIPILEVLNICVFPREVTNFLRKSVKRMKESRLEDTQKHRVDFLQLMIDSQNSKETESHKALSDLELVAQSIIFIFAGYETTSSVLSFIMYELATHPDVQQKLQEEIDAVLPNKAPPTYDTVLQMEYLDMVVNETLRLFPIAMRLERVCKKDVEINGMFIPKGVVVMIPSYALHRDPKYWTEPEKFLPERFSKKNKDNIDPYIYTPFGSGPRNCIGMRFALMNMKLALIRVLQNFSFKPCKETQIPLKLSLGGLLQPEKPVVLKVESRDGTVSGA

Read-out in this assay: Cytochrome P450 3A4 (Homo sapiens) (UniProt P08684)
The experiment in a line: CLD_CYP3A4_24hr: CellzDirect (CLD) Gene Expression Assay for xenobiotic metabolism (CYP3A4) at 24 hours (AID 2283689). In outline: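 Primary human hepatocytes from two donors dosed daily with fresh compound for two days, 0.2% DMSO vehicle. CYP3A4 mRNA at 24 hr by qNPA chemiluminescence; gain-of-signal fit versus DMSO, cytotoxicity flagged by morphology.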
`COC(=O)c1ccccc1S(=O)(=O)NC(=O)Nc1nc(C)nc(OC)n1`: the molecule was called inactive. Consider `CCOC1Oc2ccc(OS(C)(=O)=O)cc2C1(C)C` (stereo unspecified), for which the concentration at half-maximal activity (AC50) was 20 µM (active).

Take `Clc1ccccc1-c1nnc(-c2ccccc2Cl)nn1`: the AC50 was 3.97 µM (active). Turning to `Oc1ccc(Cl)cc1Cc1ccccc1`, the molecule was called inactive. On the same count and under the same terms, under `O=[N+]([O-])/N=C1\NCCN1Cc1ccc(Cl)nc1` stands “inactive”.

Consider `COC(=O)c1ccccc1CS(=O)(=O)NC(=O)Nc1nc(OC)cc(OC)n1`, for which the molecule was called inactive. `COC(=O)c1ccccc1S(=O)(=O)NC(=O)N(C)c1nc(C)nc(OC)n1`: the molecule was called inactive. For the molecule `N#Cc1c(Cl)c(Cl)c(Cl)c(C#N)c1Cl`, the result was inactive. As to `CCN(CC)C(=O)SCc1ccc(Cl)cc1`, the AC50 was 20 µM (active). `CC(C)N(C(=O)COc1nnc(C(F)(F)F)s1)c1ccc(F)cc1`: the molecule was called inactive. Turning to `O=[N+]([O-])c1c(Cl)c(Cl)c(Cl)c(Cl)c1Cl`, the molecule was called inactive. As to `CC(C)(C)C(O)/C(=C\c1ccc(Cl)cc1Cl)n1cncn1` (stereo unspecified), the AC50 is 0.98 µM (active). As for `CNC(=O)Oc1cccc(N=CN(C)C)c1`, the result was inactive.

As to `O=S(=O)(O)C(F)(F)C(F)(F)C(F)(F)C(F)(F)C(F)(F)C(F)(F)C(F)(F)C(F)(F)F`, the molecule was called inactive. On the same count and under the same terms, with `O=C(NC(=O)c1c(F)cccc1F)Nc1ccc(OC(F)(F)C(F)OC(F)(F)F)c(Cl)c1` (stereo unspecified) the entry was “inactive”. Turning to `CCC(C)Nc1c([N+](=O)[O-])cc(C(C)(C)C)cc1[N+](=O)[O-]` (stereo unspecified), the AC50 was 3.84 µM (active). The same measure, in the same setting: with `CC(C)OC(=O)Nc1cccc(Cl)c1` the figure was 16 µM (active); with `CCCN(CCC)c1c([N+](=O)[O-])cc(C(F)(F)F)cc1[N+](=O)[O-]`, 5.68 µM (active).

With `OCCOc1ccccc1`, the call was inactive.

As for `O=S1OCC2C(CO1)C1(Cl)C(Cl)=C(Cl)C2(Cl)C1(Cl)Cl` (stereo unspecified), the AC50 is 20 µM (active).

In the case of `CCS(=O)(=O)c1cccnc1S(=O)(=O)NC(=O)Nc1nc(OC)cc(OC)n1`, the AC50 is 20 µM (active). As to `CCOCN(C(=O)CCl)c1c(C)cccc1CC`, the AC50 was 3 µM (active). Take `C[C@H]1[C@H](c2ccc(Cl)cc2)SC(=O)N1C(=O)NC1CCCCC1`: the AC50 is 3.56 µM (active).

`Cc1cc(C)nc(NC(=O)NS(=O)(=O)c2ccccc2C(=O)OC2COC2)n1`: the AC50 is 20 µM (active). For the molecule `CC1(c2ccc(Oc3ccccc3)cc2)OC(=O)N(Nc2ccccc2)C1=O` (stereo unspecified), the molecule was classed as inactive. In the case of `CCC(C)(NC(=O)c1cc(Cl)c(C)c(Cl)c1)C(=O)CCl` (stereo unspecified), the AC50 is 4.49 µM (active).
